High-throughput results: PubChem BioAssay, Center for Chemical Genomics, University of Michigan
Dicer inh – inhibitors of Dicer pre-microRNA processing, primary screen, biochemical, cat-ELCCA, chemiluminescence. z-score at 25 µM. cat-ELCCA pre-miR-21 Dicer processing; hits give high values. actives 6% (n = 47,000); in the data active = z-score above about 3, passing the limit was not always enough;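 note: plate controls were vehicle for no effect and no enzyme for full effect; higher signal means more uncleaved substrate so more Dicer inhibition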
Target sequence (Q9UPY3 whole entry, looked up): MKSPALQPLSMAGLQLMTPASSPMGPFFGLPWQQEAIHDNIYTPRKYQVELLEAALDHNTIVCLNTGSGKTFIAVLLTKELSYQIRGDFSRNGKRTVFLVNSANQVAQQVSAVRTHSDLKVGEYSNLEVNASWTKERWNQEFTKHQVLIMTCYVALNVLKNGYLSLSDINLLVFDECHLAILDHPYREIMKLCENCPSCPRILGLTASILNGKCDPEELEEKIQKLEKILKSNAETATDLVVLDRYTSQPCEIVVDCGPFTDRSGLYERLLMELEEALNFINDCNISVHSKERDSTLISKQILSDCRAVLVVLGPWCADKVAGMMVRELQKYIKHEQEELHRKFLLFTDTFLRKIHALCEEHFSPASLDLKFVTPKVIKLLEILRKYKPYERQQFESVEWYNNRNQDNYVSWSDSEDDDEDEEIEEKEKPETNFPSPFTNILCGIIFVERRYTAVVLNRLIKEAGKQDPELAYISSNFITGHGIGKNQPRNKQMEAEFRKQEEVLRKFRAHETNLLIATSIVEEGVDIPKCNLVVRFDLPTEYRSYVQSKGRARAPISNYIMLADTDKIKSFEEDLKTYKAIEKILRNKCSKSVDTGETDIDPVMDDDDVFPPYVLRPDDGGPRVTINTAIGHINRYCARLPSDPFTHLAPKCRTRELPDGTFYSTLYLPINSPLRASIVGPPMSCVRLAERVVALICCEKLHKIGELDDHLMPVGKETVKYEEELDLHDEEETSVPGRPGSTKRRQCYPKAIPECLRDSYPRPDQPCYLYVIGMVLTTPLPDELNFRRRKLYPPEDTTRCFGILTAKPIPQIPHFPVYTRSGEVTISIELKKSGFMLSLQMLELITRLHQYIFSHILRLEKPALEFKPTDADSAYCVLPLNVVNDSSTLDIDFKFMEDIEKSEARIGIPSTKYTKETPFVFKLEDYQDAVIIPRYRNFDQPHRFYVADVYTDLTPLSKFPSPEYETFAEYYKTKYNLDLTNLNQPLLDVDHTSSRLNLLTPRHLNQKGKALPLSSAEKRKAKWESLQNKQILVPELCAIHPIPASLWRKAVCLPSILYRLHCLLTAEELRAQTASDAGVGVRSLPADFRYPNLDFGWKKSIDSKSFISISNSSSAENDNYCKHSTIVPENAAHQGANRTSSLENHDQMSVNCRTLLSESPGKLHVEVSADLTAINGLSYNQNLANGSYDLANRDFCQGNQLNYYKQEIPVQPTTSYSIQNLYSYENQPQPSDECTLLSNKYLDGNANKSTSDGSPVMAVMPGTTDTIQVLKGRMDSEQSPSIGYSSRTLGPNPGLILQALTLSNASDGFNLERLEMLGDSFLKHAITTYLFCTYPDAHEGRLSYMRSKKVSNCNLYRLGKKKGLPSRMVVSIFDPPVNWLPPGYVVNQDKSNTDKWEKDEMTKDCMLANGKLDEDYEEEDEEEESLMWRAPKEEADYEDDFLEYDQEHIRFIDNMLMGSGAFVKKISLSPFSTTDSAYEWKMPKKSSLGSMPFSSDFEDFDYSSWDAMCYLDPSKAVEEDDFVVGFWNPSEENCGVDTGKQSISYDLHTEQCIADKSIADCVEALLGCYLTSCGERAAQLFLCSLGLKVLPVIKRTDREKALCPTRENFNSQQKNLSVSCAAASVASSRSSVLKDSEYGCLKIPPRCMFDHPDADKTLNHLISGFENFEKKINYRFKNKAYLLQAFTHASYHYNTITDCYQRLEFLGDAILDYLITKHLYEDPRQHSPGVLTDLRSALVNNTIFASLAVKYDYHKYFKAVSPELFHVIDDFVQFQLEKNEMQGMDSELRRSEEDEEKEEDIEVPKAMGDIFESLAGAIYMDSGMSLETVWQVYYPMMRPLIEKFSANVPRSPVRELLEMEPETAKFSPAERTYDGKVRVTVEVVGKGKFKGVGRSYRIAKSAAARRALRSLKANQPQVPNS
The depositor's hits bear a star; ! = not active in a repeat. Shown is part of a subset that was picked to be rich in hits.

SMILES	Dicer inh
Cc1cccc(C)c1NC(=S)NNC(=O)CCc1ccc(O)cc1	0.1
CC1CCCCC1N1CN=C(Nc2nc3ccccc3s2)NC1 (stereo not given)	3.77*
O=[N+]([O-])c1ccc(N2CCCCCCC2)cc1	1.46
CCc1nc(-c2ccc(-c3ccc(C)cc3)nc2OC)no1	0.47
CCOC(=O)N1CCN(CC(O)COCc2ccc3c(c2)OCO3)CC1 (stereo not given)	3.24*
c1ccc2nc(N3CCOCC3)c(N3CCOCC3)nc2c1	-0.17
Cc1noc(C)c1S(=O)(=O)N=S(C)(=O)c1ccc(Cl)cc1 (stereo not given)	-1.06
S=C(Nc1cc(Cl)c(Cl)cc1Cl)NC(c1ccccc1)c1ccccc1	1.93
COC(=O)c1cn(CCOc2ccc(F)cc2)c2ccccc12	2.25
O=[N+]([O-])c1c(N2CCOCC2)ccc2nsnc12	-0.77
COc1ccc(C2Nc3ccccc3NC3=C2C(=O)CC(c2ccccc2)C3)c(OC)c1 (stereo not given)	1.71
Cn1nc(-c2ccc(S(=O)(=O)NCC(=O)NNS(=O)(=O)c3ccc(Cl)cc3)s2)cc1C(F)(F)F	0.13
Cc1onc(-c2ccccc2)c1C(=O)NCc1c(Cl)cccc1Sc1ccc(Cl)cc1	-3.88
COC(=O)C1=C(C)NC2=C(C(=O)CCC2)C1c1cccc(Br)c1 (stereo not given)	-0.4
CC(Nc1ncnc2ccccc12)C(=O)O (stereo not given)	3.33*
CC(C)(C)c1ccc(-c2nnc(NC(=O)C(Cl)(Cl)Cl)s2)cc1	-0.32
CNCCCN1c2ccccc2CCc2ccccc21	5.62*!
O=c1[nH]nc(SCc2cccc3ccccc23)c(=O)[nH]1	-0.12
Nc1cccc(-c2nc3ccccc3[nH]2)c1	-0.02
COCCOC(=O)C1=C(C)NC2=C(C(=O)CC(C)(C)C2)C1c1ccc(C(C)C)cc1 (stereo not given)	-1.08
Cc1nn2c(=O)c(NC(=O)c3ccc(C(C)(C)C)cc3)cnc2s1	-0.66
COc1cc(C2Oc3c(OC)cccc3C3CC(c4ccccc4O)=NN32)ccc1O (stereo not given)	2.64
CCSC1=C(C#N)C(c2ccc(C)cc2)CC(=O)N1 (stereo not given)	1.63
CCOc1ccc(OCC)c2sc(C)nc12	3.2*
S=C1C=C(N2CCCCC2)CC(c2ccccc2Cl)S1 (stereo not given)	0.71
SMILES	Dicer inh
Cc1ccc(S(=O)(=O)Nc2cc(Cl)c3oc(=O)sc3c2)cc1	11*
Cc1nnc(SCC(=O)Nc2nc(-c3ccc(Cl)cc3)ns2)s1	-2.14
CCCCN1C(=O)C(O)(CC(=O)c2c(C)n[nH]c2C)c2cc(Br)ccc21 (stereo not given)	2.07
Nc1ccc(Sc2cc(Cl)ccc2Cl)nc1	1.25
Cc1cccc(NC(c2ccncc2)c2ccc3cccnc3c2O)c1 (stereo not given)	0.59
Cn1c(SCC(=O)c2ccc(Cl)cc2)nnc1SCC(=O)c1ccc(Cl)cc1	-0.58
O=C(NCc1ccc2c(c1)OCO2)NC1CCCCC1	2.84
Oc1ccccc1/C=N/C(/N=C/c1ccccc1O)c1ccccc1O	0.33
O=C1c2cccc3c([N+](=O)[O-])ccc(c23)C(=O)N1Cc1ccco1	1.65
CCc1ccc2[nH]c(C(=O)Nc3ccc(Br)c(C)n3)cc2c1	43.8*
Cc1cc2nc(SCCO)nc(C)c2cc1C	-1.37
Cc1cc(C)n(C(C)C(=O)Nc2ccccc2Cl)c(=O)n1 (stereo not given)	2.15
COC(=O)c1ccc(-n2nnnc2SCc2ccc(Cl)cc2)cc1	1.61
O=C(Oc1nsnc1N1CCOCC1)N1CCCCC1	1.49
Cc1nc2cc(Cl)ccc2c(=O)n1CC1CCCO1 (stereo not given)	-1
O=c1cc(-c2cc(C(F)(F)F)cc(C(F)(F)F)c2)nc2cc(-c3ccccc3)[nH]n12	1.65
Cc1nc2ccccn2c1-c1ccnc(SCC(=O)Nc2ccc(F)cc2)n1	-0.85
COc1cc(O)ccc1C1Nc2ccc(C)cc2-c2cc(C)nn21 (stereo not given)	2.71
Cc1ccc(CNc2oc(COc3ccc(F)cc3)nc2C#N)cc1	-7.99
COC(=O)Cc1c(-c2ccccc2)c2cc(Br)ccc2[nH]c1=O	3.85*
O=c1c2ccccc2cnn1-c1ccc2ccccc2c1	-1.25
O=C1C(O)=C(C(=Nc2ccccc2)c2ccccc2)C(=O)N1c1ccc(Cl)cc1	1.12
Cn1nc(C(F)(F)C(F)F)cc1-c1ccccc1O	5.32*
COc1ccc(C2=Nc3cccc4cccc(c34)N2)cc1	0.66
